Sampled rows, rich in hits. Any-hit rate of the full collection: about 5.9%.
GALK inhibitor – blocks human galactokinase activity | Purified GALK, Kinase-Glo residual ATP luminescence | actives 0.007% (n = 270,000) | P51570 | Potency, µM (series often up to 57.5 µM), without a hit: top-dose activity change, negative = inhibition, most hits filed as inhibitors; also: potency is read from the fitted curve at half-maximal effect
Target sequence (P51570 whole entry, looked up): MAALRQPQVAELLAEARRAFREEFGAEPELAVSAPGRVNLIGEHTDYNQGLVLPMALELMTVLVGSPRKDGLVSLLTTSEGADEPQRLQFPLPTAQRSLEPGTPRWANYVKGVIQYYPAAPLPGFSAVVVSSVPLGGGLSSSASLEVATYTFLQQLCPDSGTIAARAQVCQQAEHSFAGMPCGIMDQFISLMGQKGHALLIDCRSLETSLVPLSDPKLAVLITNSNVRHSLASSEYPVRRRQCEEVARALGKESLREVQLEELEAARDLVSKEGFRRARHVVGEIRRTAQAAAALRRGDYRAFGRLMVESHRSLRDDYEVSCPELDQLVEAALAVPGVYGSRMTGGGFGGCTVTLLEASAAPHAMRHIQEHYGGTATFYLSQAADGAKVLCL
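GALK at 5 nM final was combined with compound, 35 uM ATP and 100 uM galactose in HEPES pH8.0 with MgCl2 and DTT. The reaction ran one hour at room temperature before luminescent ATP detection.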
RORgamma inh – inhibitors of mouse ROR gamma transcriptional activity; Drosophila S2 Gal4-RORgamma UAS-luciferase reporter, 20 h; Potency, µM (top dose mostly 53.6 µM), inactives show top-dose activity change, negative = inhibition, hits mostly inhibitors; actives 5.4% (n = 310,000); P51450; also: potency is read from the fitted curve at half-maximal effect; nearly all actives have a fitted effect of over 60% in size
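Read-out: Photinus luciferase luminescence; inhibitors lower reporter signal. Insect Schneider cells with Gal4-ROR gamma fusion under metallothionein promoter, UAS reporter; 700 uM final copper sulfate induction, 20 hr, ambient temperature.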
FBPA coupling cs – coupling enzyme interference in Giardia aldolase counter-screen; coupling enzyme system counterscreen, AmpLite Red fluorescence; activity change, negative = inhibition, % at 58.2 µM, hits read low; actives 0.67% (n = 290,000); AID 2472; in the data active = activity change below about -30%
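Activity here indicates interference with the coupling reaction, not aldolase inhibition. Compounds at 57.5 uM final met coupling enzymes for 10 min at RT; substrate and AmpLite Red detection followed, with a 525/598 nm fluorescence read after 20 min.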
Gal4-VP16 FLuc – counter-screen for ROR gamma inhibitors: Gal4-VP16 reporter. actives 3.5% (n = 310,000). Potency, µM (titrated, usually from 53.6 µM), for the others: top-dose activity, negative = inhibition, usual class: inhibitors. Drosophila S2 Gal4-VP16 UAS-luciferase, luminescence, 20 h;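 also: Gal4-VP16 expression switched on by copper sulfate through the metallothionein promoter; potency is read from the fitted curve at half-maximal effect; nearly all actives have a fitted effect of over 50% in size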
rTrxR1 inhibitor – rat TrxR1 inhibition | O89049 | recombinant rTrxR1, NADPH fluorescence consumption, selenite substrate | Potency, µM (top dose mostly 114 µM), without a hit: at the top dose activity change, negative = inhibition, actives largely listed as inhibitors | actives 1% (n = 390,000) | AID 588453; also: potency is read from the fitted curve at half-maximal effect; nearly all actives have a fitted effect of over 65% in size
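Rat TrxR1 (90 nM in the dispensed reagent) was pre-reduced with 400 uM NADPH for 5 min at room temperature, then incubated with compound for 15 min. After 400 uM selenite was added, NADPH fluorescence (Ex 340/Em 450 nm) was followed for 8 min.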
TrxR1 substrate – substrates of rat thioredoxin reductase 1. purified TrxR1 substrate turnover, NADPH consumption readout. actives 0.01% (n = 390,000). Potency, µM (top dose mostly 114 µM), for the others: at the highest dose activity change, negative = substrate turnover; also: potency is read from the fitted curve at half-maximal effect; nearly all actives have a fitted effect of over 50% in size
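Rat TrxR1, dispensed at 90 nM, was prereduced with 400 uM NADPH (final) for 5 min at ~22 deg C, then incubated with compound 15 min before 400 uM selenite. A first-read NADPH fluorescence drop versus no-compound background flagged substrates.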
An asterisk follows results filed as active; ? = inconclusive; . = no result shown; [ ] = another dose, or the depositor's remark. Unless noted, calls follow the shape of the dose curve; as a rule, active = well fitted curve in the direction sought with a large enough effect; inconclusive = small, poorly fitted or top-dose-only effect, or another doubt; inactive = no such curve, though single readings can be large; an effect the other way counts as inactive or inconclusive. % is scaled to controls: 0 for no effect and ±100 for the full control effect.

SMILES | GALK inhibitor | RORgamma inh | FBPA coupling cs | Gal4-VP16 FLuc | rTrxR1 inhibitor | TrxR1 substrate
CC(=O)c1cn(CC(=O)Nc2cccc(C)c2C)c2ccccc12 | -1% | ? | 1 | 13µM* | 15%[57.1 µM] | 2%[57.1 µM]
CC(C)N(C(=S)NCc1ccccc1)C(C)C | 1% | 7.1µM* | -1 | 11µM* | -5% | -6%
O=C(Nc1nnc(C2=COCCO2)o1)c1ccc([N+](=O)[O-])cc1 | -5% | 1.1µM* | . | 0.89µM* | 0% | -7%
Cc1nn(CCCC(=O)Nc2cc(Oc3ccc(F)cc3)cc([N+](=O)[O-])c2)c(C)c1[N+](=O)[O-] | -3% | ? | -3 | 10µM* | 5% | -11%
Oc1ccc(/C=C/c2ccc(/C=C/c3ccc(O)cc3)c(Br)c2)cc1 | . | . | . | . | 22µM* | 75%[57.1 µM]
Cc1cccc(NC(=O)c2nc[nH]c2C(=O)N[C@@H](CC(C)C)C(=O)OC(C)(C)C)c1 | -1% | 5.6µM* | -6 | 10µM* | 21% | -9%
Cc1cc(C)nc(SCC(=O)Oc2ccc3oc(=O)cc(C)c3c2)n1 | 2% | 18% | 1 | -1% | 1µM* | 10%[57.1 µM]
O=C(NCC(c1cccnc1)N1CCN(c2ccc(F)cc2)CC1)c1ccco1 (configuration not stated) | 0% | -30% | 3 | -4% | 7%[57.1 µM] | 10%[57.1 µM]
COCCCNC(=O)CNC(=S)N(Cc1ccccc1)Cc1cccnc1 | 0% | 8% | 1 | 10% | 5% | 3%
CCOC(=O)/C(=N/Nc1ccc(Cl)cc1)Sc1nnnn1-c1ccc(C)cc1 | 0% | 6.3µM* | 9 | ? | -13% | -2%
CC(C)(C)C1CCC(=NNc2ncc(C(F)(F)F)cc2Cl)CC1 (configuration not stated) | 0% | 28µM* | 1 | 11µM* | 19% | 8%
COc1ccc(-c2nnc(SCC(=O)Nc3cc(C)on3)o2)cc1 | 9% | 11µM* | 0 | ? | 11% | 4%
Cc1ccc(NN2C(=O)C=C(c3ccc(Cl)cc3)C2=O)cc1 | -1% | 7.1µM* | -2 | 8.9µM* | -32% | -5%
COc1cccc(NC(=O)c2ccccc2N2C(=O)C3C4C=CC(C5CC45)C3C2=O)c1 (configuration not stated) | 8% | 0% | 1 | -8% | 18% | -2%
COC(=O)C1CCN(C(=O)C2CCN(C(=O)[C@@H](NS(=O)(=O)c3ccc(C)cc3)C(C)C)CC2)CC1 | . | 1.1µM* | -1 | ? | 7%[57.1 µM] | 4%[57.1 µM]
c1ccc2sc(Nc3nc4cc5c(cc4s3)OCO5)nc2c1 | 0% | -3% | -1 | -10% | -1% | 12%
CSc1ccc(CNCc2ccc3c(c2)OCO3)cc1 | 0% | 19% | -1 | -5% | 15% | 0%
O=C(Nc1ccccc1C(=O)N/N=C/c1ccc(F)cc1)c1ccccc1Br | 2% | 10µM* | -33* | ? | 7% | 2%
CCCC(=O)N1CCN(c2ccc(NC(=O)c3ccc(OCC)c([N+](=O)[O-])c3)cc2)CC1 | 0% | 19% | -1 | 7% | -7% | -5%
CC(C)C[C@H](NC(=O)c1nc[nH]c1C(=O)N[C@@H](CC(C)C)C(=O)OC(C)(C)C)C(=O)OC(C)(C)C | 1% | ? | -16 | 11µM* | -33% | ?
CC(=O)CC(=O)Nc1ncc(C(F)(F)F)cc1Cl | -6% | 25% | 2 | -1% | 2%[57.1 µM] | -2%[57.1 µM]
O=C(CSCC(=O)Nc1nccs1)Nc1ccccc1 | 4% | 28% | -5 | -22% | -2% | -7%
CC(C)(C)c1csc(NNC(=O)c2ccc(Cl)cc2)n1 | . | 0.45µM* | 0 | 7.1µM* | 15% | -1%
Cc1cc(C)nc(N/N=C/c2cc(C)n(CC(F)(F)F)c2C)n1 | 6% | 8.9µM* | -3 | ? | -4% | -5%
CCOC(=O)N=Nc1c2ccccc2c2nc3no[nH]c3nc12 | -3% | 0.35µM* | -51* | 4µM* | 14%[57.1 µM] | 0%[57.1 µM]
SMILES | GALK inhibitor | RORgamma inh | FBPA coupling cs | Gal4-VP16 FLuc | rTrxR1 inhibitor | TrxR1 substrate
CCNS(=O)(=O)c1ccc(-c2ccc(-n3cnnn3)cc2)cc1 | 0% | 3% | 1 | 5% | 22%[57.1 µM] | 11%[57.1 µM]
CCOc1ccc2nc(N/C(N)=N/C(=S)Nc3cccc(OC)c3)nc(C)c2c1 | 11% | 0.79µM* | 0 | ? | -7% | -1%
Cc1ccc(S(=O)(=O)Nc2ccc3nc(N)sc3c2)cc1 | 3% | ? | 0 | -24% | 0%[57.1 µM] | 3%[57.1 µM]
CC(C)CC1(C)NC(=O)N(Cc2cc([N+](=O)[O-])cc3c2OCOC3)C1=O (configuration not stated) | . | -1% | 4 | 4% | 3% | -5%
COc1cc(C=O)c([N+](=O)[O-])cc1OC | . | -42% | -61* | 21% | . | .
O=C1N(Cc2ccccc2)CC2(Br)COCOC12O (configuration not stated) | . | . | . | . | 2.2µM* | 8%[11.4 µM]
COc1ccc(-c2ccc(CCC(=O)O)n2C(C)C)cc1 | 0% | -5% | 4 | 14% | ? | 59%
CCCN1C(=O)C(O)(CC(=O)c2cccc(OC)c2)c2ccccc21 (configuration not stated) | 0% | -17% | -7 | 14µM* | -5% | -6%
CCCc1cc(C(=O)Nc2nnc(C)s2)cs1 | 0% | ? | 0 | -23% | 23% | 11%
COc1ccc(NC(=O)c2cc(C(=O)Nc3ccc(OC)cc3OC)cc([N+](=O)[O-])c2)c(OC)c1 | 5% | -24% | -3 | 1% | 18% | -2%
CCOc1ccc(N=C(NN)c2ccc3ccccc3n2)cc1 | 1% | 10µM* | -11 | ? | 16% | 1%
Cc1cc(C)c(-n2c(SCc3nc4ccccc4s3)n[nH]c2=O)c(C)c1 | . | ? | 0 | 3.2µM* | -6%[57.1 µM] | 2%[57.1 µM]
O=c1[nH]c(Cc2ccccc2)nc2scc(-c3ccccc3)c12 | 0% | ? | -1 | 9% | 0%[57.1 µM] | 4%[57.1 µM]
N#CC1=C(S)N(c2ccccc2)C(c2cccs2)NC1=O (configuration not stated) | 0% | -11% | -23 | -7% | -6% | 4%
Cc1cccc(Nc2nnc(-c3ccc(N4CCOCC4)c([N+](=O)[O-])c3)c3ccccc23)c1 | 3% | 31% | 1 | -9% | 27% | 1%
CCOC(=O)N1CCN(C(=O)c2ccc(CS(=O)(=O)c3ccc(OC)cc3)o2)CC1 | 3% | 33% | 1 | 5% | 3% | 3%
COc1ccc2c(C)c(CC(=O)N3CCN(C(=O)C4COc5ccccc5O4)CC3)c(=O)oc2c1C (configuration not stated) | -1% | 16% | 3 | 3% | 12%[57.1 µM] | 132%[57.1 µM]
CCOCCn1cnc2sc(C(=O)Nc3nc(C)c(C(=O)OCC)s3)c(C)c2c1=O | 3% | 4.5µM* | 0 | -10% | . | .
Cc1c(Cl)cccc1N=Cc1ccc([N+](=O)[O-])s1 | -1% | ? | -23 | 20µM* | ? | -9%
COc1ccc(NC(=S)Nc2ccccc2)cc1 | -3% | ? | 1 | ? | -7% | 3%[11.4 µM]
O=C(Nc1nc2ccc(S(=O)(=O)N3CCCC3)cc2s1)c1ccccn1 | 3% | 2.8µM* | 2 | ? | ? | -2%
O=C(COc1nsnc1N1CCOCC1)Nc1cccc(Cl)c1 | 2% | 5% | -1 | -4% | -7% | -12%

Source: PubChem (National Center for Advancing Translational Sciences (NCATS))
